tested on: VDR:RXRa (NR concentration 270 nM, RXRa partner concentration 90 nM); assay: PBM binding z-score (relative to random genomic background probes); higher = stronger binding; sequences stand for … in GC…GCGATTGACAGCGTAGAATGAAGG
Description: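 Protein-binding microarray (Agilent 4x180K custom design, double-stranded 60-nt probes: 5' GC cap, 34-nt variable region, 24-nt constant primer region; full probe sequence given). Purified or IVT nuclear receptor:RXRα heterodimers (3:1 NR:RXRα, mostly 270:90 nM) or homodimers were incubated for 1 h in PBS with 2% milk and no ligand, then detected with Alexa488 antibodies. Fluorescence from o1-orientation probes (~5 replicates averaged) was converted to z-scores against 500 random hg19 background probes. Variable regions are seed direct-repeat (DR0–DR5) sites, all their single-nucleotide variants and half-site ablations.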

Sequence	PBM binding z-score
AGTCAAAGTACACTAGGTAACGTAAGATTCAGCT	-0.00797
AGTCAAAGTTCACCTAGGTAACGTAAGATATGCT	4.74
TCTCGGAGGACGCGAAGGTCAGAGCTTTCCAGAG	1.23
TCATATATGTAAAGGTGAAAGTCGAACGATATGA	1.17
TATACACGGTCAAAGGCCAGAGTACGAATGTCGA	0.598
CCTTACGGGTCACTCCAGGTTATACCATCGGAGT	4.19
CGAACTAGGTCAATGACAGGACAGTGAATAGTAA	1.38
CGTCCATGGTCAGCAGGTCAGTGAAAGCGACGTG	0.0484
CCAGACAGGTGAGAAGGTAACTCCGCCTCGATTA	-0.335
AGAATGAAGTTAAGATCAGGGAAACAGAATACAT	-0.31
TATACAGGGTCAAAGGCGAGAGTACGAATGTCGA	4.59
TCTATTAGTTGAAGGGCGACCGACGAGTCCGTTT	0.925
CTCGAAAGGTCGGTTGAGGTGTGTATACGGATAA	1.03
ACTATTAGTTGACTTAGGGCAACCTATACGACGC	0.406
ATCTCTAGGTATAGTTCAGTGAAAGATCGATAGA	1.04
ACTATTAGTTGAGACGAGGGCAACGGATAGGTTG	0.66
ATCGAAAGGTCGACGAGGTGATTATACACCGTTT	5.76
GCTTGTAGATCAAGGTTAACAAAGACTAAGCTAA	0.333
ACAGACAGGTGAGTGAAGGTAAGTCAGCTGGACG	-0.37
TAGCTTAGGTCATTCAGGGGCCAGTATAGAAAGC	3.19

Sequence	PBM binding z-score
ACAGACAGGTGAGGAAGGTAACTCAGGCTATCAT	0.159
GCGACTGGGGCAAGGCAGGTTACCATAAGGTTGG	-0.166
CGTCCAAGGTCAGTAGGTCAGTGAAAGCGACGTG	3.29
CCTGCTAGGTCAATGGTCAGCTATAGCAGCTCGC	0.921
CCTTCTGGGCCAAAAAGGTCATTGATGCCGATAA	4.86
TAGCGTAGGTCATTCAGGGGCCAGTATAGAAAGC	3.37
GCATATAGGTAATACAAGGTGAATGTCCGATTGT	0.106
TCTTGTAGATCAACAGTAGGTTAAGAAAGATCGA	0.333
CCTCCAAGGTCAAAGGTCAGTGAAGAGATGACGG	6.52
CCGAGTAGGCTATGGGGCATTCAGGCAACGGTGA	-0.947
CAAACTAGGTCACCGGTAGGTCAAAGTCCGCATG	4.75
ATATCTAGGTAAAGTTCAGTGAAAGATCGATAGA	1.53
TCTTGTAGATCAACAGGAGGTTAAGAAAGATCGA	0.453
ACTAGTTGGTCAGCTGAGGTCACACATAATTCGG	4.49
GCTCGGAGGACAAGATCAGAGCTTTGTCCGTAGA	-0.806
CGAACGAGGGCATGAGTTGATGGCAAATGCCGAT	1.34
AATACAGGGTCATCGTAGGCCTGAGTACGCACAG	4.97
ACTTACGGGTCAACGAGGTTATAACACGCGTATA	7.9
GCTCGGAGGACAAGGTCATAGCTTTGTCCGTAGA	3.33
CCGACTGGGGCAGAAAGGTAACCATACCATCCGG	-0.526

Source: the supplement of paper PMC6555819
